# Screening data as filed in PubChem BioAssay.
# PLK1 PBD inh: PLK1 (human) polo-box domain binding inhibition; Plk1 PBD binding of FITC phosphopeptide, fluorescence polarization; AID 720504; 360,000 compounds, 2.8% hits; P53350; Potency, µM, inactives show max response, negative = inhibition, most hits filed as inhibitors; further: potency means the concentration at half of the fitted maximal effect; series mostly up to about 57 µM; on the % scale 0 is the no-effect control and ±100 the full control effect; nearly all actives have a fitted effect of over 65% in size
# BAZ2B block: blocks human BAZ2B; Potency, µM (highest dose often 114 µM), for the others: top-dose activity change, negative = inhibition, most hits filed as inhibitors; AlphaScreen BAZ2B-H3K14Ac peptide displacement; Q9UIF8; 360,000 compounds, 4.4% hits; further: potency means the concentration at half of the fitted maximal effect; on the % scale 0 is the no-effect control and ±100 the full control effect; nearly all actives have a fitted effect of over 60% in size
#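 AlphaScreen displacement of biotin-H3(5-23)K14Ac peptide (50 nM final) from BAZ2B (50 nM final) in PBS pH 7.4, 0.01% Tween-20; complex preformed 30 min RT, then compounds (top 110 uM) 30 min RT, beads 20 min dark.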
# HP1b binding inh: HP1-beta chromodomain-methylated histone interaction inhibition; P83916; AlphaScreen HP1-beta / biotin-H3K9me3 peptide binding; Potency, µM (highest dose often 114 µM), inactives show top-dose activity change, negative = inhibition, most hits filed as inhibitors; 390,000 compounds, 0.56% hits; further: potency means the concentration at half of the fitted maximal effect; nearly all actives have a fitted effect of over 70% in size
#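 HP1-beta protein (50 nM final) preincubated 30 min at room temperature with biotinylated H3(1-18)K9me3 peptide (50 nM) in PBS pH 7.4, 0.01% Tween-20, then compound added for 30 min. AlphaScreen streptavidin donor/nickel chelate acceptor beads (10 ug/mL final), 30 min dark, luminescence read.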
# L3MBTL1 inh: inhibitors of human L3MBTL1; Q9Y468; AlphaScreen L3MBTL1–H3K9me1 peptide binding; Potency, µM (doses to about 57.1 µM), for the others: at the top dose activity, negative = inhibition, hits mostly inhibitors; 230,000 compounds, 0.66% hits; further: potency means the concentration at half of the fitted maximal effect; on the % scale 0 is the no-effect control and ±100 the full control effect; nearly all actives have a fitted effect of over 60% in size
# Target sequence (Q9Y468 whole entry, looked up): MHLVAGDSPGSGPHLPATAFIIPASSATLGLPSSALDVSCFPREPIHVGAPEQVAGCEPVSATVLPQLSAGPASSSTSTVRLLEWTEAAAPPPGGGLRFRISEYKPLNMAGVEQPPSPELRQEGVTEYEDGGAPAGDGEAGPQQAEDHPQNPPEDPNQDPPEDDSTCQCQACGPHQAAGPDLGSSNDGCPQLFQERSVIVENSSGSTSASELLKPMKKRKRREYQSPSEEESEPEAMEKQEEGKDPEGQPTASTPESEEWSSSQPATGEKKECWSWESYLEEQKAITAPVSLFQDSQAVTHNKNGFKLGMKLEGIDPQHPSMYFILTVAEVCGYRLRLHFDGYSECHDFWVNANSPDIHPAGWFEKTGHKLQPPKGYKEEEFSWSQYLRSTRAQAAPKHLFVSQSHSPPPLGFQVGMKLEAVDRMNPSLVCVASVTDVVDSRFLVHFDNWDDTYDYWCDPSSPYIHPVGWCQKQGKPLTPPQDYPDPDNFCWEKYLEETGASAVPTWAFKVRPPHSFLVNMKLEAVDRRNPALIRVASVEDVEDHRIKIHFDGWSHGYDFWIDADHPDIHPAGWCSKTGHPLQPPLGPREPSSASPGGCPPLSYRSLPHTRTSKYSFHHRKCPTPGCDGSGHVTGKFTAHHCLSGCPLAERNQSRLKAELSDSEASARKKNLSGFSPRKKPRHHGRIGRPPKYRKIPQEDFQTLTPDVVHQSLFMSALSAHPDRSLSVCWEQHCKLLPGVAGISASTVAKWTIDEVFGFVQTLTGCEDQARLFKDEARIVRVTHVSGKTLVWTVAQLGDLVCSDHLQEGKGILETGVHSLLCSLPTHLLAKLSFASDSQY
#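 Read-out is AlphaScreen signal from streptavidin donor and nickel chelate acceptor beads (10 ug/mL final each) bridging L3MBTL1 (50 nM) and biotinylated K9-monomethylated H3(1-15) peptide (75 nM), after 30 min compound exposure at room temperature.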
# JMJD2A Tudor: JMJD2A Tudor domain (human) inhibition. O75164. Potency, µM (highest dose often 114 µM), without a hit: at the top dose activity change, negative = inhibition, usual class: inhibitors. AlphaScreen JMJD2A-Tudor / H3K4me3 peptide binding. AID 504339. 390,000 compounds, 4.4% hits; further: potency means the concentration at half of the fitted maximal effect; on the % scale 0 is the no-effect control and ±100 the full control effect; nearly all actives have a fitted effect of over 50% in size
# VDR inh: vitamin D3 receptor (human) inhibition; P11473; VDR-SRC2-3 peptide fluorescence polarization, 2 h; Potency, µM, inactives show max response, negative = inhibition, usual class: inhibitors; 400,000 compounds, 0.93% hits; AID 504847; further: potency means the concentration at half of the fitted maximal effect; on the % scale 0 is the no-effect control and ±100 the full control effect
#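 Compounds are added to VDR with labelled SRC2-3 coactivator peptide and held 2 h at room temperature. Inhibition of the VDR–peptide interaction is then read as a change in fluorescence polarization.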
# USP1 UbRho: validation of human USP1/UAF1 inhibitors; 50 compounds, 50% hits; Potency, µM (top dose mostly 114 µM), inactives show at the highest dose activity change, negative = inhibition, hits mostly inhibitors; AID 540327; shares compounds with VDR inh; Ub-Rhodamine cleavage, fluorescence kinetic read
# VDR confirm: confirmation of human vitamin D receptor inhibitors. 840 compounds, 89% hits. shares compounds with VDR inh. VDR-coactivator inhibition assay, qHTS confirmation. Potency, µM, usual class: inhibitors; further: potency means the concentration at half of the fitted maximal effect
# VDR FP fluor: blocks human VDR-coactivator binding in fluorescein assay; shares compounds with VDR inh; VDR-coactivator binding, fluorescein fluorescence polarization; Potency, µM (highest dose often 57.1 µM), inactives show at the top dose activity change, negative = inhibition, most hits filed as inhibitors; 840 compounds, 48% hits; further: potency means the concentration at half of the fitted maximal effect
# VDR bla: confirmation of human vitamin D receptor inhibitors in reporter cells | shares compounds with VDR inh | VDR beta-lactamase reporter cells, FRET ratio; cells co-treated with VDR agonist LG190178 | Potency, µM (doses to about 46.1 µM), for the others: top-dose activity change, negative = inhibition, actives largely listed as inhibitors | 840 compounds, 23% hits; further: potency means the concentration at half of the fitted maximal effect; on the % scale 0 is the no-effect control and ±100 the full control effect
# VDR viability: cytotoxic in counter-screen for VDR inhibitors; shares compounds with VDR inh; cytotoxicity counter-screen, cell viability, qHTS; Potency, µM (top dose mostly 48.3 µM), inactives show at the highest dose activity change, negative = cytotoxicity, hits mostly cytotoxic; 840 compounds, 18% hits;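 further: potency means the concentration at half of the fitted maximal effect; plate controls were DMSO for no effect and high-concentration cycloheximide for full effect; nearly all actives have a fitted effect of over 75% in size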
# Active calls of the source: *; ? = inconclusive; · = not tested or not shown; ! = a repeat was not active; [ ] = remark or other dose. The list is not random: actives were taken first. Their share in the collection is about 6.9%. The call rests on the fitted dose curve; in most records, active means well fitted curve in the direction sought with a large enough effect; inconclusive means small, poorly fitted or top-dose-only effect, or another doubt; inactive means no such curve, though single readings can be large; an effect the other way counts as inactive or inconclusive.
SMILES,PLK1 PBD inh,BAZ2B block,HP1b binding inh,L3MBTL1 inh,JMJD2A Tudor,VDR inh,VDR confirm,VDR FP fluor,VDR bla,VDR viability,others
O=C1c2ccccc2C(Nc2cccnc2)N1Cc1ccc2c(c1)OCO2 (stereo not drawn),-12%,2%,12%,-15%,-17%,-10%,·,·,·,·,
Cc1ccc(C2=NN=C(NC(=O)CSc3nncn3C)SC2)cc1,3µM*,-13%,35µM*,-14%,?,3.2µM*,1.1*,?,4%,?,
COc1ccc(Cl)cc1NCc1nnc2n1CCCCC2,·,19%,41%[57 µM],·,-4%,-1%,·,·,·,·,
Cc1nnc(Sc2cc(NCCO)c([N+](=O)[O-])c3nonc23)s1,2.4µM*,-20%,13µM*,2%,?,22µM*,4.2*,?,?,?,
Cc1ccc(C)c(Cn2c(=O)n(-c3ccc(Cl)cc3)c(=O)c3c4c(sc32)CCC4)c1,·,1%,40%,·,-24%,12%,·,·,·,·,
Cc1csc(N/N=C/c2ccc([N+](=O)[O-])cc2)n1,-12%,-9%,29%,-9%,-27%,-6%,·,·,·,·,
COc1ccc(NC(=O)c2c(C)oc3ccc(O)c(CN4CCN(Cc5ccccc5)CC4)c23)cc1Cl,·,-36%,-9%,·,?,14%,·,·,·,·,
O=C(NCc1cccnc1)/C(=C\c1ccc(-c2ccc(Br)cc2)o1)S(=O)(=O)c1ccccc1,?,?,-5%,-8%,?,40µM*,34*,?,5.8µM*,21µM*,
COc1ccc(CC2=CC(=O)c3ccccc3C2=O)cc1,?,14µM*,13µM*,?,25µM*,20µM*,4.2*,3.2µM*,?,16µM*,
O=C1ON=C(c2ccccc2)/C1=C/c1ccccc1,5.3µM*,-27%,37%,1%,-25%,45µM*,19*,6.3µM*,27%,-15%,
CCN(CC)C(=O)[C@H]1C[C@H](CC(=O)NCCN2CCOCC2)C(=O)N2CCc3c([nH]c4cc(-c5ccco5)ccc34)[C@]12C,3%,·,-1%,-4%,-34%,-16%,·,·,·,·,
COc1ccc(C2=CC(=O)N(Nc3ccccc3)C2=O)cc1,-25%,-22%,-9%,9%,-23%,?,3.2*,3.5µM*,-7%,13%,
O=C(CCN1CCN(c2ccc([N+](=O)[O-])cc2)CC1)c1ccc(Cl)cc1,?,?,3%,·,?,25µM*,27*,13µM*,12%,?,
O=C(O)C1(O)CC(O)C(O)C(O)C1 (stereo not drawn),·,·,·,·,·,4%,·,·,·,·,
CC1CCc2c(nc3nc[nH]n3c2=O)C1 (stereo not drawn),-1%,7%,32%,·,-11%,15%,·,·,·,·,
Cc1cc(S(=O)(=O)c2ccc([N+](=O)[O-])cn2)ccc1Br,?,·,32%,·,-12%,?,2.2*,2.5µM*,7.3µM*,?,
O=C1CCc2cc(Cl)c(S(=O)(=O)Nc3ccc(Cl)c(Cl)c3)cc2N1,·,·,·,·,-14%,·,·,·,·,·,
NCC1CCC(N)C(O[C@@H]2C(O)[C@H](O[C@H]3OC(CO)C(O)C(N)C3O)[C@@H](N)C[C@H]2N)O1 (stereo partly drawn),·,·,·,·,·,19%,·,·,·,·,
O=C(Nc1cc(S(=O)(=O)N2CCOCC2)ccc1N1CCCCC1)c1ccccc1Br,4.7µM*,·,?,-5%,-32%,89µM*,17*,?,17%,19%,
CC(=O)Oc1cccc(C(=O)O)c1OC(C)=O,·,·,·,·,·,-1%,·,·,·,·,
CCN(CC(=O)Nc1cccc(OC)c1)CC(=O)Nc1cccc2ccccc12,5%,-20%,36%,-1%,-16%,0%,·,·,·,·,
O=C(O)c1ccc(S(=O)(=O)c2ccc([N+](=O)[O-])cc2[N+](=O)[O-])cc1,8.4µM*,-15%,67%,·,-19%,22µM*,11*,?,15%,-14%,
CCCCC1C(=O)N(c2ccccc2)N(c2ccc(O)cc2)C1=O (stereo not drawn),24µM*,5%,?,3%,56µM*,11µM*!,?,14µM*,6.5µM*,21µM*,
CCC1CO/C(=C(\C(Cl)=C(Cl)Cl)[N+](=O)[O-])N1 (stereo not drawn),?,2%,?,·,-16%[11.4 µM],-6%,·,·,·,·,
CCCc1c(OCCCOc2ccc(OCC(=O)O)cc2)ccc(CC=O)c1O,·,·,·,·,·,35µM*,·,·,·,·,USP1 UbRho=59µM*
SMILES,PLK1 PBD inh,BAZ2B block,HP1b binding inh,L3MBTL1 inh,JMJD2A Tudor,VDR inh,VDR confirm,VDR FP fluor,VDR bla,VDR viability,others
Cc1cc(NS(=O)(=O)c2ccc(Nc3nc(-c4ccc(O)cc4)cs3)cc2)no1,?,?,-20%,-1%,?,-11%,·,·,·,·,
Cc1[nH]n(-c2ncc(-c3ccccc3)s2)c(=O)c1C(c1ccc(Cl)cc1)C(C#N)C#N (stereo not drawn),3.8µM*,40µM*,?,-17%,40µM*,35µM*,6.7*,?,20%,-5%,
CCOC(=O)c1c(-c2ccccc2)csc1NC(=O)c1cc(-c2cccc(OC)c2)on1,·,-2%,-20%,·,6%,79µM*,22*,16µM*,-16%,-3%,
O=C(CSc1nc2ccc(S(=O)(=O)N3CCOCC3)cc2[nH]1)N1CCOCC1,2.2µM*,-37%,?,·,79µM*,22µM*,3.8*,?,9%,14%,
CCN(C(=O)COC(=O)c1cc([N+](=O)[O-])ccc1N1CCOCC1)c1ccccc1,-6%,-33%,13%,-28%,-23%,-17%,·,·,·,·,
Cc1c(-c2ccccc2)nc2c(Cl)cccc2c1C(=O)OCC(=O)c1ccc(F)cc1,·,2%,41%,·,10%,-3%,·,·,·,·,
